Inconclusive results are not listed. Values without a mark were called inactive. The source made the active and inactive calls. Unless noted, calls follow the shape of the dose curve; as a rule, active = well fitted curve in the direction sought with a large enough effect in the repeat runs; inconclusive = weak or mixed curves; inactive = no such curve, though single readings can be large; an effect the other way counts as inactive or inconclusive.

The results in this text go back to PubChem BioAssay (Tox21).

The nature of experiment [1]: qHTS assay to identify small molecule agonists of the peroxisome proliferator-activated receptor delta (PPARd) signaling pathway - cell viability counter screen (AID 743211). Also: % is scaled to controls: 0 for no effect and ±100 for the full control effect; nearly all actives have a fitted effect of over 55% in size. An outline of the steps: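 In the same wells used for beta-lactamase reporter measurement, cytotoxicity is scored by CellTiter-Glo. HEK293H PPARd-bla cells receive compound for 17 h at 37C following a 5 h settling period.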

In experiment [2] the target is Peroxisome proliferator-activated receptor delta (Homo sapiens) (UniProt Q03181). In words: qHTS assay to identify small molecule agonists of the peroxisome proliferator-activated receptor delta (PPARd) signaling pathway (AID 743212; calls by dose curve; also: % is scaled to controls: 0 for no effect and ±100 for the full control effect). An outline of the steps: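 HEK293H PPARd-bla cells; 5 h preincubation 37 C/5% CO2; compound (DMSO) 37 C; LiveBLAzer B/G FRET substrate 2 h RT; fluorescence intensity.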
Peroxisome proliferator-activated receptor delta (Homo sapiens), sequence (Q03181 whole entry, looked up): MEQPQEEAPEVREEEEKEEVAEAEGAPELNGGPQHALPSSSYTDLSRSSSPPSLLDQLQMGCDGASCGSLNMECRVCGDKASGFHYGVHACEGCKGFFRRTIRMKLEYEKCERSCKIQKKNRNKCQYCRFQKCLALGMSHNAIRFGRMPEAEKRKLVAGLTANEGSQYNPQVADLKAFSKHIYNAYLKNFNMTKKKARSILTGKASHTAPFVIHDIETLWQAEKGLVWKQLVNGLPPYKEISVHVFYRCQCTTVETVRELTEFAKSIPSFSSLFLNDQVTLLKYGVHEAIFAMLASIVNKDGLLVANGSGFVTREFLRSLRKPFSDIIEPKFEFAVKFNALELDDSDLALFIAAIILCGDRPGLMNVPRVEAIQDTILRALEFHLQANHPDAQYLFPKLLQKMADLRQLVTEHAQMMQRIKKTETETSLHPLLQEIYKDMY

Experiment [3] is described as follows: qHTS assay to identify small molecule antagonists of the peroxisome proliferator-activated receptor delta (PPARd) signaling pathway - cell viability counter screen (AID 743213). Also: % is scaled to controls: 0 for no effect and ±100 for the full control effect; nearly all actives have a fitted effect of over 50% in size. An outline of the steps: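 HEK293H PPARd UAS-bla cells, 5 h pre-incubation, compound + L165041 300 nM final, 17 h 37 C; B/G FRET substrate 2 h RT; then CellTiter-Glo 30 min RT, luminescence.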
In general terms: In qHTS, concentration-response curves come from the screen itself.

Experiment [4] can be described thus: qHTS assay to identify small molecule agonists of the farnesoid-X-receptor (FXR) signaling pathway - cell viability counter screen (AID 743218). Also: % is scaled to controls: 0 for no effect and ±100 for the full control effect; nearly all actives have a fitted effect of over 45% in size. In a few lines:
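Cytotoxicity counter-screen run in parallel, same wells: FXR-UAS-bla HEK 293T cells dosed 16 h at 37 C, viability read by CellTiter-Glo luminescence after 30 min at room temperature.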

The target in experiment [5] is Bile acid receptor (Homo sapiens) (UniProt Q96RI1). In words: qHTS assay to identify small molecule agonists of the farnesoid-X-receptor (FXR) signaling pathway (AID 743220; active = well fitted activation curve with a large enough effect in the signal ratio in the repeat runs, not every such curve was filed as active; the % refers to the signal ratio; also: % is scaled to controls: 0 for no effect and ±100 for the full control effect). An outline of the steps: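 Beta-lactamase reporter under UAS control in GeneBLAzer FXR HEK 293T cells (5000/well) measured with LiveBLAzer FRET substrate after 2 h at room temperature. Compound exposure lasted 16 h at 37C.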
Bile acid receptor (Homo sapiens), sequence (Q96RI1 whole entry, looked up): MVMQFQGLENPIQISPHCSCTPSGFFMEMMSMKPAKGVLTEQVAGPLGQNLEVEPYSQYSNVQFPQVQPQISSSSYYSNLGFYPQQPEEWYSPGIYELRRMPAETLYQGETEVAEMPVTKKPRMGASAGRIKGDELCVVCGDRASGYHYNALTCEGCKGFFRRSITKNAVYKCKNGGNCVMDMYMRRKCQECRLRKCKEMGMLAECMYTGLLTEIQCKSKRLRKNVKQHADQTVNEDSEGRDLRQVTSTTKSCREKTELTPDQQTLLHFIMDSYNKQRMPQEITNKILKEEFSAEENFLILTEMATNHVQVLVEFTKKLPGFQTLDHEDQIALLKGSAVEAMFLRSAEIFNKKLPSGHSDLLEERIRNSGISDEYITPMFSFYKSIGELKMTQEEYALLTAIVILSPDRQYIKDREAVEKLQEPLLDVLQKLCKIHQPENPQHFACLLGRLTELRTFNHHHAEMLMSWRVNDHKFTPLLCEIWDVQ

A short description of experiment [6]: qHTS assay to identify small molecule antagonists of the farnesoid-X-receptor (FXR) signaling pathway - cell viability counter screen (AID 743221; active = well fitted cell-killing curve with a large enough effect in the repeat runs, not every such curve was filed as active; also: % is scaled to controls: 0 for no effect and ±100 for the full control effect; nearly all actives have a fitted effect of over 50% in size). In a few lines: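 Here viability was scored by luminescence after CellTiter-Glo addition to wells already read for beta-lactamase. Prior treatment: compound plus CDCA (50 uM final), 16 h, 37 C, HEK 293T FXR-bla cells.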

Experiment [7] has as its target Vitamin D3 receptor (Homo sapiens) (UniProt P11473). In words: qHTS assay to identify small molecule agonists of the vitamin D receptor (VDR) signaling pathway (AID 743222; calls by dose curve; also: % is scaled to controls: 0 for no effect and ±100 for the full control effect). An outline of the steps: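 Quantitative HTS agonist-mode screen: compounds in DMSO were pin-transferred onto VDR-bla cells and incubated 16 h at 37C, 5% CO2. Reporter activity was detected with LiveBLAzer B/G FRET substrate after 2 h at room temperature.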

Experiment [8] shares this target. Put plainly: qHTS assay to identify small molecule antagonists of the vitamin D receptor (VDR) signaling pathway (AID 743223; active = well fitted inhibition curve with a large enough effect in the signal ratio in the repeat runs, not every such curve was filed as active; the % refers to the signal ratio; also: % is scaled to controls: 0 for no effect and ±100 for the full control effect). An outline of the steps: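 Inhibition of agonist-driven VDR signalling is scored in VDR-bla cells: 3 nM final 1alpha,25-dihydroxyvitamin D3 plus compound, 16 h at 37C, then beta-lactamase detection by FRET substrate fluorescence after 2 h.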

Experiment [9] is described as follows: qHTS assay to identify small molecule agonists of the vitamin D receptor (VDR) signaling pathway - cell viability counter screen (AID 743224). Also: series mostly up to about 63 µM; % is scaled to controls: 0 for no effect and ±100 for the full control effect; nearly all actives have a fitted effect of over 50% in size. In a few lines: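 Viability is measured in the same wells as the VDR-bla reporter assay: after 16 h compound treatment and 2 h substrate loading, CellTiter-Glo is added and luminescence read 30 min later.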
Experiment [10] can be described thus: qHTS assay to identify small molecule antagonists of the vitamin D receptor (VDR) signaling pathway - cell viability counter screen (AID 743225). Also: % is scaled to controls: 0 for no effect and ±100 for the full control effect; nearly all actives have a fitted effect of over 50% in size. In a few lines:
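Compounds were pinned onto VDR-bla HEK 293T cells together with 1-alpha,25-dihydroxyvitamin D3 at 3 nM final. After 16 h at 37C and 5% CO2 plus the reporter readout, cell viability was measured by CellTiter-Glo luminescence (30 min, room temperature).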

Experiment [11] in a line: qHTS assay to identify small molecule agonists of the NFkB signaling pathway - cell viability counter screen (AID 1159515; calls by dose curve; also: series mostly up to about 61 µM; % is scaled to controls: 0 for no effect and ±100 for the full control effect; nearly all actives have a fitted effect of over 55% in size). An outline of the steps:
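Multiplexed viability readout: after the 5 hr compound exposure and 1.5 hr FRET substrate step, CellTiter-Glo reagent went into the same NFkB-bla ME-180 wells; ATP luminescence was measured after 30 min at room temperature.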

The nature of experiment [12]: qHTS assay to identify small molecule agonists of the endoplasmic reticulum stress response signaling pathway (AID 1159516; active = well fitted activation curve with a large enough effect in the signal ratio in the repeat runs, not every such curve was filed as active; the % refers to the signal ratio; also: % is scaled to controls: 0 for no effect and ±100 for the full control effect). In a few lines:
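Tox21 10K library screened in quantitative HTS format on ESRE-bla HeLa cells, a beta-lactamase reporter under ER stress response element control; 5 hr treatment, FRET read.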

A short description of experiment [13]: qHTS assay to identify small molecule agonists of the endoplasmic reticulum stress response signaling pathway - cell viability counter screen (AID 1159517; calls by dose curve). An outline of the steps: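 HeLa cells carrying an ESRE-driven beta-lactamase reporter receive compound for 5 hr at 37 C. Cell viability is then gauged with CellTiter-Glo by luminescence, 30 min at room temperature.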

A short description of experiment [14]: qHTS assay to identify small molecule antagonists of the retinoid-related orphan receptor gamma (ROR-gamma) signaling pathway - cell viability counter screen (AID 1159520). An outline of the steps: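 Cytotoxicity was read from cellular ATP (CellTiter-Glo luminescence) after 16 hr at 37 C with 1 uM doxycycline induction. The inducer was added 2 hr after compound transfer to Tet-on ROR gamma CHO cells.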

Experiment [15] has as its target Nuclear receptor ROR-gamma (Homo sapiens) (UniProt P51449). Put plainly: qHTS assay to identify small molecule antagonists of the retinoid-related orphan receptor gamma (ROR-gamma) signaling pathway (AID 1159521; also: nearly all actives have a fitted effect of over 50% in size; also: potency is read from the fitted curve at half-maximal effect). An outline of the steps:
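Test compounds were applied to Tet-on RORγ CHO cells 2 h ahead of doxycycline hyclate (1 uM final). Luciferase reporter activity was quantified by luminescence after 16 h at 37 C and 5% CO2.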

Experiment [16] is described as follows: qHTS assay to identify small molecule agonists of the AP-1 signaling pathway - cell viability counter screen (AID 1159525; calls by dose curve; also: nearly all actives have a fitted effect of over 55% in size). In a few lines: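 Luminescent ATP readout (Cell Titer Glo, 30 min RT), normalised to DMSO and tetra n-octyl ammonium bromide controls. Cells were ME-180 AP-1-bla in 0.5% dialyzed FBS Opti-MEM, with a 5 h, 37 °C compound exposure.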
For experiment [17], the target named is Retinoic acid receptor RXR-alpha (Homo sapiens) (UniProt P19793). Put plainly: qHTS assay to identify small molecule agonists of the RXR signaling pathway (AID 1159527; calls by dose curve; also: % is scaled to controls: 0 for no effect and ±100 for the full control effect; nearly all actives have a fitted effect of over 35% in size). An outline of the steps:
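Using 9-cis retinoic acid as the reference agonist, chemicals were tested in HEK 293T cells […] for 16 hr; substrate loading lasted 2 hr at room temperature.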

Experiment [18] addresses Bile acid receptor (Homo sapiens) (UniProt Q96RI1). Put plainly: qHTS assay to identify small molecule antagonists of the farnesoid-X-receptor (FXR) signaling pathway (AID 743217; active = well fitted inhibition curve with a large enough effect in the signal ratio in the repeat runs, not every such curve was filed as active; the % refers to the signal ratio; also: % is scaled to controls: 0 for no effect and ±100 for the full control effect). In a few lines:
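Antagonist mode against 50 uM (final) chenodeoxycholic acid stimulation in FXR-bla HEK 293T cells, 16 h at 37 °C. Inhibition detected as reduced beta-lactamase activity via LiveBLAzer B/G FRET fluorescence after 2 h at room temperature.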

The target of experiment [19] is Peroxisome proliferator-activated receptor delta (Homo sapiens) (UniProt Q03181). Put plainly: qHTS assay to identify small molecule antagonists of the peroxisome proliferator-activated receptor delta (PPARd) signaling pathway (AID 743215; active = well fitted inhibition curve with a large enough effect in the signal ratio in the repeat runs, not every such curve was filed as active; the % refers to the signal ratio). An outline of the steps: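 Inhibition of L165041-driven (300 nM final) PPARd signaling is scored in HEK293H UAS-bla cells. Exposure lasts 17 h at 37 C; beta-lactamase activity is then read by FRET substrate fluorescence after 2 h at room temperature.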

Retinoic acid receptor RXR-alpha (Homo sapiens), sequence (P19793 whole entry, looked up): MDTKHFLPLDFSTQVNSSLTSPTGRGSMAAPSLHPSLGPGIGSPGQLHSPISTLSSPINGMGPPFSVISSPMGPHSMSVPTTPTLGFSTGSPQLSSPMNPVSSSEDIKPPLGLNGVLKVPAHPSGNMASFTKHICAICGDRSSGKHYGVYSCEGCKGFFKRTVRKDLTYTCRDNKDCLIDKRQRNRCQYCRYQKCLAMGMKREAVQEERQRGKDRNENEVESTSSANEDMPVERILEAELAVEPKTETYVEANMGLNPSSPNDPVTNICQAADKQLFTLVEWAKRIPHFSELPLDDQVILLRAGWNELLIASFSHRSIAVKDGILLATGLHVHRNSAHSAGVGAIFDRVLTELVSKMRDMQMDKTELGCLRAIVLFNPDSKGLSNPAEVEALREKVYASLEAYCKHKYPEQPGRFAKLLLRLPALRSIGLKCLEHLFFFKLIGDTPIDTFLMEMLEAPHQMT
Vitamin D3 receptor (Homo sapiens), sequence (P11473 whole entry, looked up): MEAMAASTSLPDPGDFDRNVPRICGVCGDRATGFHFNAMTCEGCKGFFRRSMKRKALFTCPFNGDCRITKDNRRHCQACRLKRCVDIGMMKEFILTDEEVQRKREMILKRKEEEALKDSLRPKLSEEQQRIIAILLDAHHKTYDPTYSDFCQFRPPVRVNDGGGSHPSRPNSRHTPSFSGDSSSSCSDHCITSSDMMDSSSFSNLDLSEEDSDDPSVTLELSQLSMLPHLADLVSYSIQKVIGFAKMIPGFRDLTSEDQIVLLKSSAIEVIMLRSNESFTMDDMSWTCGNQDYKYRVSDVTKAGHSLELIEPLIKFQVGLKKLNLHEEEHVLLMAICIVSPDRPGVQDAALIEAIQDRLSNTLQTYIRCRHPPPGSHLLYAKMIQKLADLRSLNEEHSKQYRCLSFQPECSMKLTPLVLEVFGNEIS

As to `CC(C)(C)C1CCCCC1O` (stereo not drawn), the Potency entry in experiment [1], in [3], in experiment [4], in experiment [6], in experiment [8] and in experiment [9] was “inactive” in each case. Moreover, the Potency entry in experiment [10], in experiment [11], in [12], in experiment [14], in experiment [15] and in experiment [16] was “inactive” in each case. The Potency entry in [17] is “inactive”. The outcome in experiment [2], in experiment [5], in [7] and in experiment [13] was inactive.

`Cn1c(N)nc2nc[nH]c2c1=O`: the Potency entry in experiment [1], in experiment [3], in experiment [4], in experiment [6], in [8] and in experiment [9] was “inactive” each time. In addition, the Potency entry in experiment [10], in [11], in experiment [12], in experiment [14] and in experiment [16] was “inactive” in each case. Besides, the result in experiment [2], in [18], in [5], in experiment [7] and in [13] was inactive. Besides, the Potency in experiment [15] was 27 µM (active).

Consider `COc1cc(C(C)(C)C)c(O)c(C(C)(C)C)c1`, for which the Potency result in [1], in experiment [3], in experiment [4], in experiment [6], in experiment [8] and in experiment [10] was “inactive” throughout. The Potency entry in experiment [11], in experiment [12], in [14], in [15] and in [16] was “inactive” throughout. Also, the result in experiment [2], in experiment [5], in [7] and in experiment [13] was inactive.

Consider `N#Cc1cc2ccccc2c2ccccc12`, for which the molecule was called inactive in [2], in experiment [18], in [5], in [7] and in [13]. Besides, the Potency entry in experiment [3], in experiment [4], in experiment [6], in experiment [8], in experiment [9] and in experiment [10] was “inactive” each time. In addition, the Potency entry in [11], in experiment [12], in experiment [14], in experiment [15], in experiment [16] and in [17] was “inactive” in each case.

Turning to `O=C1Nc2cc(Cl)ccc2Oc2ccccc21`, the Potency entry in experiment [1], in experiment [3], in experiment [4], in experiment [6], in experiment [8] and in experiment [9] was “inactive” each time. In addition, the Potency result in experiment [11], in [12], in [14], in [15], in experiment [16] and in [17] was “inactive” each time. For the same molecule, the molecule was classed as inactive in [2], in experiment [19], in [18], in experiment [5], in experiment [7] and in [13].

Turning to `CC(C)c1ccccc1C(C)C`, the Potency result in experiment [1], in experiment [3], in experiment [4], in [6], in experiment [8] and in experiment [9] was “inactive” each time. In addition, the Potency entry in experiment [10], in experiment [11], in experiment [12], in [14], in [15] and in experiment [16] was “inactive” in each case. In experiment [17], the Potency result was “inactive”. Moreover, the call in [2], in experiment [7] and in experiment [13] was inactive.

Take `O=C(C(=O)c1ccc(Br)cc1)c1ccc(Br)cc1`: the Potency result in experiment [1], in experiment [3], in experiment [4], in experiment [6], in [8] and in experiment [9] was “inactive” in each case. In addition, the Potency entry in [10], in experiment [11] and in experiment [12] was “inactive” throughout. Moreover, the call in [2], in [19], in [18], in [5], in experiment [7] and in experiment [13] was inactive. The activity, negative = cytotoxicity in experiment [14] was -5.42% [at 19 µM]. The activity change, negative = inhibition in [15] is 2.45% [at 19 µM]. Besides, the viability change, negative = cytotoxic in experiment [16] was 10.5% [at 15.8 µM].
